PubChem BioAssay (EPA / NIEHS)
Activity calls are given as the source filed them. The calls were made as follows: active = hit-call score of the fitted dose curve at least 0.9, where 1 is the maximum; inactive = score below 0.9.

Assays:
Conditions in all cases: mRNA level, 48 h; actives raise or lower the signal
[1] = read-out: Cytochrome P450 4A22 (Homo sapiens) (UniProt Q5TCH4); assay: LTEA_HepaRG_CYP4A22: Life Technologies and Expression Analysis (LTEA) Assay for Cytochrome P450 4A22 (CYP4A22) using HepaRG (AID 2283495)
Outline: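 HepaRG, 48 h post-plating -> serum-free induction medium; dosed 48 h, duplicate, 8 conc. (100 uM top, half-log), 0.5% DMSO. Readout: CYP4A22 mRNA by qRT-PCR, ACTB/GAPDH/POLR2A normalization; gain/loss fit relative to DMSO.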

[2] = read-out: Cytochrome P450 7A1 (Homo sapiens) (UniProt P22680); assay: LTEA_HepaRG_CYP7A1: Life Technologies and Expression Analysis (LTEA) Assay for Cytochrome P450 7A1 (CYP7A1) using HepaRG (AID 2283496)
Outline: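 Using 0.5% DMSO as vehicle and baseline, chemicals were tested in duplicate over an 8-point range from 100 uM on HepaRG cells for 48 h; qRT-PCR signals were normalised to ACTB, GAPDH and POLR2A.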

[3] = read-out: Glutathione S-Transferase (GSTA2), GSTA2 (gene 2939); assay: LTEA_HepaRG_GSTA2: Life Technologies and Expression Analysis (LTEA) Assay for Glutathione S-Transferase (GSTA2) using HepaRG (AID 2283497)
Outline: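 qRT-PCR readout of GSTA2 transcript, normalized to three housekeeping genes, fitted bidirectionally against 0.5% DMSO baseline. Differentiated HepaRG cells received compound for 48 h at 8 concentrations (top 100 uM, half-log steps).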

[4] = read-out: Glutamate-cysteine ligase catalytic (GCLC), GCLC (gene 2729); assay: LTEA_HepaRG_GCLC: Life Technologies and Expression Analysis (LTEA) Assay for Glutamate-cysteine ligase catalytic (GCLC) using HepaRG (AID 2283498)
Outline: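 HepaRG, 48 h exposure, 8-pt half-log series from 100 uM, 0.5% DMSO vehicle; TaqMan qRT-PCR for GCLC mRNA, housekeeping-normalized; bidirectional curve fit vs DMSO baseline.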

[5] = read-out: growth arrest and DNA damage 45 (GADD45G), GADD45G (gene 10912); assay: LTEA_HepaRG_GADD45G: Life Technologies and Expression Analysis (LTEA) Assay for growth arrest and DNA damage 45 (GADD45G) using HepaRG (AID 2283499)
Outline: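 HepaRG, 48 h exposure, top 100 uM, half-log 8-point series, 0.5% DMSO vehicle, duplicates. Readout: GADD45G transcript by qRT-PCR (Fluidigm array), housekeeping-normalised (ACTB/GAPDH/POLR2A). Bidirectional curve fit vs DMSO baseline.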

[6] = read-out: Glutamate-cysteine ligase regulatory (GCLM), GCLM (gene 2730); assay: LTEA_HepaRG_GCLM: Life Technologies and Expression Analysis (LTEA) Assay for Glutamate-cysteine ligase regulatory (GCLM) using HepaRG (AID 2283500)
Outline: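 HepaRG, 48 h dosing, 100 uM top, half-log x8, 0.5% DMSO vehicle. Readout: GCLM mRNA by TaqMan qRT-PCR, housekeeping-normalized (ACTB/GAPDH/POLR2A). Curves fit bidirectionally vs DMSO baseline.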

[7] = read-out: Glutathione S-transferase M3 (GSTM3), GSTM3 (gene 2947); assay: LTEA_HepaRG_GSTM3: Life Technologies and Expression Analysis (LTEA) Assay for Glutathione S-transferase M3 (GSTM3) using HepaRG (AID 2283501)
Outline: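 qRT-PCR read-out of GSTM3 transcript, normalized to three housekeeping genes, from human HepaRG cells after 48 h chemical exposure. Eight-point half-log series, top 100 uM, 0.5% DMSO vehicle; gain or loss fitted relative to DMSO baseline.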

[8] = read-out: Heat shock 70 kDa protein 1 (HSPA1A), gene 3303; assay: LTEA_HepaRG_HSPA1A: Life Technologies and Expression Analysis (LTEA) Assay for Heat shock 70 kDa protein 1 (HSPA1A) using HepaRG (AID 2283502)
Outline: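 HepaRG, 48 h exposure, 8-pt half-log CRC from 100 uM in 0.5% DMSO, duplicates. Readout: TaqMan qRT-PCR of HSPA1A mRNA, housekeeping-normalized (ACTB/GAPDH/POLR2A). Bidirectional fit vs 0.5% DMSO baseline.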

[9] = read-out: Hypoxia-inducible factor 1-alpha (Homo sapiens) (UniProt Q16665); assay: LTEA_HepaRG_HIF1A: Life Technologies and Expression Analysis (LTEA) Assay for Hypoxia-inducible factor 1 (HIF1A) Trancription factor using HepaRG (AID 2283503)
Outline: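 Gain- or loss-of-signal HIF1A mRNA changes are fitted against a DMSO baseline. HepaRG cultures receive eight concentrations, highest 100 uM, for 48 h in serum-free induction medium with 0.5% DMSO.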

[10] = read-out: 3-Hydroxy-3-Methylglutaryl-CoA Synthase 2 (HMGCS2), HMGCS2 (gene 3158); assay: LTEA_HepaRG_HMGCS2: Life Technologies and Expression Analysis (LTEA) Assay for 3-Hydroxy-3-Methylglutaryl-CoA Synthase 2 (HMGCS2) using HepaRG (AID 2283504)
Outline: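 qRT-PCR read-out of HMGCS2 transcript, normalised to three housekeeping genes, in HepaRG cells after 48 h chemical exposure. Eight-point curves from 100 uM, half-log dilutions, 0.5% DMSO vehicle; gain or loss fitted relative to DMSO baseline.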

[11] = read-out: HGF (gene 3082); assay: LTEA_HepaRG_HGF: Life Technologies and Expression Analysis (LTEA) Assay for Hepatocyte Growth Facto (HGF) using HepaRG (AID 2283505)
Outline: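 HepaRG, 48 h dosing, 8-pt half-log series from 100 uM in 0.5% DMSO, duplicates. Readout: TaqMan qRT-PCR of HGF mRNA, housekeeping-normalized; bidirectional curve fit vs DMSO baseline.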

[12] = read-out: Insulin Like Growth Factor 1 (IGF1), IGF1 (gene 3479); assay: LTEA_HepaRG_IGF1: Life Technologies and Expression Analysis (LTEA) Assay for Insulin Like Growth Factor 1 (IGF1) using HepaRG (AID 2283506)
Outline: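 qRT-PCR readout of IGF1 mRNA, normalized to three housekeeping genes, after 48 h chemical exposure of HepaRG cells. Concentrations: 8-point half-log series, top 100 uM, 0.5% DMSO vehicle. Gain or loss fitted against DMSO baseline.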

[13] = read-out: Intercellular Adhesion Molecule 1 (ICAM1), ICAM1 (gene 3383); assay: LTEA_HepaRG_ICAM1: Life Technologies and Expression Analysis (LTEA) Assay for Intercellular Adhesion Molecule 1 (ICAM1) using HepaRG (AID 2283507)
Outline: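 HepaRG, 48 h exposure, 8-pt half-log series from 100 uM, 0.5% DMSO vehicle, duplicates. Readout: TaqMan qRT-PCR mRNA, housekeeping-normalized (ACTB/GAPDH/POLR2A). Bidirectional curve fit vs DMSO baseline.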

[14] = read-out: Interleukin 6 (IL6), IL6 (gene 3569); assay: LTEA_HepaRG_IL6: Life Technologies and Expression Analysis (LTEA) Assay for Interleukin 6 (IL6) using HepaRG (AID 2283509)
Outline: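 qRT-PCR read-out of IL6 transcript, normalized to three housekeeping genes, after 48 h chemical exposure of HepaRG cells; 8-point half-log series, top 100 uM, 0.5% DMSO vehicle. Bidirectional curve fitting against DMSO baseline.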

[15] = read-out: Interleukin 6 Receptor (IL6R), IL6R (gene 3570); assay: LTEA_HepaRG_IL6R: Life Technologies and Expression Analysis (LTEA) Assay for Interleukin 6 Receptor (IL6R) using HepaRG (AID 2283510)
Outline: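 HepaRG, 48 h exposure, 8-pt half-log series, top 100 uM, 0.5% DMSO vehicle, duplicates. Read-out: TaqMan qRT-PCR of IL6R transcript, housekeeping-gene normalized. Gain or loss fitted relative to DMSO baseline.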

[16] = read-out: Potassium channel subfamily K member 1 (KCNK1), KCNK1 (gene 3775); assay: LTEA_HepaRG_KCNK1: Life Technologies and Expression Analysis (LTEA) Assay for Potassium channel subfamily K member 1 (KCNK1) using HepaRG (AID 2283511)
Outline: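 HepaRG, 48 h exposure, 8-pt half-log series top 100 uM, 0.5% DMSO vehicle, duplicates. Readout: KCNK1 transcript by qRT-PCR (Fluidigm array), housekeeping-normalized; bidirectional curve fit relative to DMSO baseline.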

[17] = read-out: Keratin 19 (KRT19), KRT19 (gene 3880); assay: LTEA_HepaRG_KRT19: Life Technologies and Expression Analysis (LTEA) Assay for Keratin 19 (KRT19) using HepaRG (AID 2283512)
Outline: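 HepaRG, 48 h chemical exposure, 8-pt half-log CRC from 100 uM, 0.5% DMSO vehicle, duplicates. Readout: TaqMan qRT-PCR of KRT19 mRNA, housekeeping-normalized (ACTB/GAPDH/POLR2A). Bidirectional fit vs DMSO baseline.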

[18] = read-out: JUN Transcription Factor, JUN (gene 3725); assay: LTEA_HepaRG_JUN: Life Technologies and Expression Analysis (LTEA) Assay for JUN Transcription Factor using HepaRG (AID 2283513)
Outline: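 HepaRG, 48 h exposure, 8-pt half-log series top 100 uM, 0.5% DMSO, duplicate. JUN mRNA by qRT-PCR (Fluidigm), housekeeping-normalized (ACTB/GAPDH/POLR2A); bidirectional curve fit vs DMSO baseline.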

[19] = read-out: Lipase C (LIPC), LIPC (gene 3990); assay: LTEA_HepaRG_LIPC: Life Technologies and Expression Analysis (LTEA) Assay for Lipase C (LIPC) using HepaRG (AID 2283514)
Outline: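 HepaRG, 48 h exposure, 8-pt half-log series from 100 uM in 0.5% DMSO, duplicates. Readout: LIPC mRNA by Fluidigm qRT-PCR, housekeeping-normalized (ACTB/GAPDH/POLR2A). Gain or loss fitted bidirectionally against DMSO baseline.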

[20] = read-out: Insulin-like growth factor-binding protein 1 (IGFBP1), IGFBP1 (gene 3484); assay: LTEA_HepaRG_IGFBP1: Life Technologies and Expression Analysis (LTEA) Assay for Insulin-like growth factor-binding protein 1 (IGFBP1) using HepaRG (AID 2283508)
Outline: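 qRT-PCR mRNA read-out (TaqMan, Fluidigm array), normalised to three housekeeping genes; HepaRG cells, 48 h exposure, 8-pt half-log series from 100 uM, 0.5% DMSO vehicle; bidirectional curve fit vs DMSO baseline.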

Measured: AC50

Chain of Hypoxia-inducible factor 1-alpha (Homo sapiens) (Q16665 whole entry, looked up): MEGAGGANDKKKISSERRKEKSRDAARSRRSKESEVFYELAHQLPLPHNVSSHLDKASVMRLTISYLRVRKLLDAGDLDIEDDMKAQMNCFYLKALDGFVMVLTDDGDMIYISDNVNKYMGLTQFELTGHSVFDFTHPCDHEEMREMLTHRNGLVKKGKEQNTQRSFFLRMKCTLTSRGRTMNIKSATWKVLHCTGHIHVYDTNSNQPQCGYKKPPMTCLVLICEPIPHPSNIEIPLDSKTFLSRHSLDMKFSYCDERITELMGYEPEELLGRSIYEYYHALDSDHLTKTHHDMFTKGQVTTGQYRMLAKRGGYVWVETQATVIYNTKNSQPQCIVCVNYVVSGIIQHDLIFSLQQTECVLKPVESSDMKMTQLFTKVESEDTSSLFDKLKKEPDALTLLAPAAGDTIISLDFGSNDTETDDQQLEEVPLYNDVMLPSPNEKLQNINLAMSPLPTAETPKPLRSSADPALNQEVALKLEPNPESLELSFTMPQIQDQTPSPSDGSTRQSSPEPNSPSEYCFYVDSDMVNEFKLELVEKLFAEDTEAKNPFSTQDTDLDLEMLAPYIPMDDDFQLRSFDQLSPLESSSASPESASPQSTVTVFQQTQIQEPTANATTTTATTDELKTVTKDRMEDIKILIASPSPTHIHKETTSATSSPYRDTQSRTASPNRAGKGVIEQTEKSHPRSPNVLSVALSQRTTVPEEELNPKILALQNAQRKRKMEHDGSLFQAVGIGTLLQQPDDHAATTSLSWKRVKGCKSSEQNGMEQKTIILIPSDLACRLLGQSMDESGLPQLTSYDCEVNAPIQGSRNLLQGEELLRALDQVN

CCCN(CCC)C(=O)SCC
inactive: [1] | [2] | [3] | [4] | [5] | [6] | [7] | [8] | [9] | [10] | [11] | [12] | [13] | [14] | [15] | [16] | [17] | [18] | [19]

O=C(O)C1(C(=O)Nc2ccc(Cl)cc2Cl)CC1
active: [1] 80.7 µM | [2] 77.8 µM | [3] 48.8 µM | [4] 50 µM | [5] 90.1 µM | [9] 50 µM | [10] 81 µM | [19] 76.2 µM
inactive: [6] | [7] | [8] | [11] | [12] | [13] | [14] | [15] | [16] | [17] | [18]

CCOC(=O)C(C)Oc1ccc(Oc2nc3ccc(Cl)cc3o2)cc1 (stereo unspecified)
inactive: [1] | [4] | [5] | [6] | [7] | [8] | [9] | [10] | [11] | [13] | [14] | [15] | [16] | [17] | [18] | [19]
active: [2] 19.9 µM | [3] 38.3 µM | [12] 20.2 µM

CCCCCCC(C)OC(=O)COc1nc(F)c(Cl)c(N)c1Cl (stereo unspecified)
inactive: [1] | [2] | [3] | [4] | [5] | [6] | [7] | [8] | [9] | [10] | [11] | [12] | [13] | [14] | [15] | [16] | [17] | [18] | [19]

CC1(C)C(C=C(Cl)Cl)C1C(=O)OCc1cccc(Oc2ccccc2)c1 (stereo unspecified)
inactive: [1] | [2] | [3] | [4] | [5] | [6] | [7] | [8] | [9] | [10] | [11] | [12] | [13] | [20] | [14] | [15] | [16] | [17] | [18] | [19]

CCCCOCCOCCOCc1cc2c(cc1CCC)OCO2
inactive: [1] | [2] | [3] | [4] | [6] | [7] | [9] | [10] | [11] | [13] | [14] | [15] | [16] | [17] | [18] | [19]
active: [5] 4.83 µM | [8] 7.35 µM | [12] 21.3 µM

CC(C)(C)[C@@H](O)[C@@H](Cc1ccc(Cl)cc1)n1cncn1
active: [1] 27.8 µM
inactive: [2] | [3] | [4] | [5] | [6] | [7] | [9] | [10] | [11] | [12] | [13] | [14] | [15] | [16] | [17] | [18] | [19]

CCCOC(=O)NCCCN(C)C
inactive: [1] | [2] | [3] | [4] | [5] | [6] | [7] | [8] | [9] | [10] | [12] | [13] | [14] | [15] | [16] | [17] | [18] | [19]
